The values that follow come from PubChem BioAssay (NCATS).

The structures appear in SMILES notation. Several values for one entry are separate records, joined by “and”; a condition that tells them apart may be missing. Identical values can stand only once. Inconclusive results are not listed. A number with no mark means an inactive call. Activity calls are given as the source filed them. Calls follow the shape of the dose curve; as a rule, active = well fitted curve in the direction sought with a large enough effect; inconclusive = small, poorly fitted or top-dose-only effect, or another doubt; inactive = no such curve, though single readings can be large or run the other way.
% is scaled to controls: 0 for no effect and ±100 for the full control effect; potency is read from the fitted curve at half-maximal effect.

This test can be described thus: qHTS Assay for Identifying Gametocytocidal Compounds (AID 743244).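 As to max response: actives lower the fluorescent signal which means gametocytes are killed.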 The following applies: P. falciparum 3D7 stage III-V gametocytes, alamarBlue, 72 h; max response: active compounds read low. The source says: Malaria cases and deaths have dropped 50% in 29 countries since 2000 due to the combined effects of long-lasting insecticidal bednets, indoor residual spraying, and artemisinin-based combination therapies (ACTs). This success has raised hopes for malaria eradication and consequently stimulated interest in developing new reagents that block gametocyte transmission such as novel and safe gametocytocidal drugs. However, previous drug development efforts have focused primarily on the asexual parasites that cause symptoms, but not malaria transmission. Consequently, patients can remain infectious for weeks after the clearance of asexual parasites and clinical symptoms. To be transmitted from person to person via a mosquito, the parasites must switch from asexual to sexual development and produce male and female gametocytes. Malaria gametocytes consist of five stages (I, II, III, IV and V). The late stage gametocytes (III, IV and V) are difficult to be cultured in vitro and the long lifespan of mature gametocytes allows them being transmitted from host to mosquitoes unless they are completely eliminated by gametocytocidal agents. To identify gametocytocidal compounds which are capable of killing late stage P. falciparum gametocytes, a high throughput gametocyte viability assay was employed. This assay uses oxidoreduction indicator, alamarBlue, as a general measure of metabolic activity of gametocytes. Within live cells, the nonfluorescent resazurin is reduced to resorufin, a bright red fluorescence dye. Fluorescence decreases upon treatment of gametocytocidal compounds. P. falciparum gametocyte (3D7 strain) was used in this study.
The 1536-well gametocycidal viability assay was based on the previous method of Tanaka et al. Stage III-V gametocytes were tested against three compound libraries, including 4265 compounds from NCGC pharmaceutical collection, 400 from Malaria Box library, and 550 from an internal collection of kinase inhibitors. Briefly, 2.5 ul/well incomplete medium was dispensed into each well of 1,536-well plates using the Multidrop Combi followed by 23 nl compound transferring using the NX-TR Pintool (WAKO Scientific Solutions, San Diego, CA). Then, 2.5 ul/well of gametocytes was dispensed with a seeding density of 20,000 cells/well using the Multidrop Combi. The assay plates were incubated for 72 h at 37C with 5% CO2. After addition of 5 ul/well of 2X AlamarBlue dye (Life Technologies, cat. no. DAL1100), the plates were incubated for 24 h at 37C with 5% CO2 and then were read in a fluorescence detection mode (Ex = 525 nm, Em = 598 nm) on a ViewLux plate reader (PerkinElmer).
(qHTS replaces the single test concentration by a dilution series.)
Consider `O=c1c(-c2ccc(O)cc2)coc2cc(O)ccc12`, for which the max response is 16.7%. Take `CC/C(=C(\c1ccccc1)c1ccc(OCCN(C)C)cc1)c1ccccc1`: the max response is 10%. The same measure, in the same setting: then `CC(C)[C@H](CO)Nc1nc(Nc2ccc(C(=O)O)c(Cl)c2)c2ncn(C(C)C)c2n1`, with 63.2%; and `Cc1nc(N)sc1-c1ccnc(Nc2ccc(N3CCOCC3)cc2)n1`, with -1.3%; and `O=C(O)c1c(Cl)c(Cl)c(Cl)c(Cl)c1-c1c2cc(I)c(=O)c(I)c-2oc2c(I)c(O)c(I)cc12`, with -8.78%.

As for `O=C(O)CCc1nc(-c2ccccc2)c(-c2ccccc2)o1`, the max response was 14.6% and 5.09%. The same measure, in the same setting: then `NC(N)=Nc1nc(CSCC/C(N)=N/S(N)(=O)=O)cs1`, with 5.05% and 9.64%.

With `O=C(Nc1cc(Cl)cc2c1[nH]c1cnccc12)c1cccnc1`, the max response is 1.52%. On to `CCN1CCC[C@H]1CNC(=O)c1cc(S(N)(=O)=O)ccc1OC`, for which the max response was 11.5% and 6.55%. In the case of `CN(C)C1CCN(C(=O)c2ccc(NC(=O)Nc3nc(N4CCOCC4)nc(N4CCOCC4)n3)cc2)CC1`, the Potency is 23.5 µM (active). With `O=C(O)c1ccc(-c2cc3cccnc3c(-c3ccc4nonc4c3)n2)cc1`, the max response was 33.8%. On the same count and under the same terms, the figure for `CN(C)Cc1ccc(-c2nc3cccc4c3n2CCNC4=O)cc1` is 13%. Same read-out and setting: then `O=C(O)c1cc(-c2ccccc2)nc2ccccc12`, with 4.65% and 33.8%; and `Clc1ccc(-c2nc3sccn3c2C=NOCc2ccc(Cl)c(Cl)c2)cc1`, with 17.5%. On to `CC(C(=O)O)c1ccc(-c2ccccc2)c(F)c1` (stereo not given), for which the max response is 6.81%.

As to `COc1ncc(-c2ccc3nccc(-c4ccnnc4)c3c2)cc1NS(=O)(=O)c1ccc(F)cc1F`, the Potency is 0.935 µM (active). In the case of `CC(C)(C(=O)NCC(F)(F)C(F)(F)F)C(=O)N[C@@H]1C(=O)Nc2ccccc2-c2ccccc21`, the max response is 8.7%. Consider `N#Cc1ccc(NC(=O)Nc2ccccc2Br)c2n[nH]nc12`, for which the max response is 26.2%. Take `O=C1C(Cl)=C(NCCN2CCOCC2)C(=O)c2ncccc21`: the max response was -156%. On the same count and under the same terms, the figure for `C[N+](C)(C)CCCCCC[N+](C)(C)C` is 5.46% and 9.66% and 12.2%. Still for that read-out and setting: the figure for `CC(=O)CCCCn1c(=O)c2c(ncn2C)n(C)c1=O` is -1.45% and 1.03%; for `O=C1NC(=O)C(c2ccccc2)(c2ccccc2)N1` it is -6.42% and 2.98% and 10.3%.

For `COc1cc(N2CCC(N3CCN(C)CC3)CC2)ccc1Nc1ncc(Cl)c(Nc2ccccc2S(=O)(=O)C(C)C)n1`, the Potency was 4.69 µM (active). As to `O=C1NCC2(CCN(CCc3ccccc3)CC2)O1`, the max response was 1.69% and 18.3%. Still for that read-out and setting: the figure for `CC(=O)O[C@]1(C(C)=O)CC[C@H]2[C@@H]3C=C(Cl)C4=CC(=O)[C@@H]5C[C@@H]5[C@]4(C)[C@H]3CC[C@@]21C` is 5.83%; for `OC[C@@H](O)[C@H](O)[C@H](O)[C@@H](O)CO` it is 1.74% and -2.1%.

In the case of `c1ccc2c(-c3cnn4cc(-c5ccc(N6CCNCC6)cc5)cnc34)ccnc2c1`, the Potency is 3.72 µM (active). Consider `O=C(O)CCC1CCC(c2cc(F)ccc2F)(S(=O)(=O)c2ccc(Cl)cc2)CC1` (stereo not given), for which the max response was -21%. Still for that read-out and setting: the figure for `O=C(NCCN1CCOCC1)c1ccc(Cl)cc1` is -4.13% and 9.69% and 29.4%; for `CCCNC(=O)NS(=O)(=O)c1ccc(Cl)cc1` it is 10.2% and -7.21%. As to `CCc1ccc(OCc2ccccc2C(=O)Nc2ccc3nc(C)cc(N)c3c2)cc1`, the Potency is 8.33 µM (active).

With `O=c1cc(CN2CCOCC2)occ1OCCCCCSc1ccnc2cc(C(F)(F)F)ccc12`, the max response was 18.6%. Same read-out and setting: the figure for `Cc1cccc(C)c1OCC(C)N` (stereo not given) is 9.33% and -4.15% and 13.1%; for `CC(C)OC(=O)C(C)(C)Oc1ccc(C(=O)c2ccc(Cl)cc2)cc1` it is 7.26% and 15.7%. As for `CC1(C)CCC2=C(O1)c1ccccc1C(=O)C2=O`, the Potency is 2.82 µM (active). As to `OC[C@H]1O[C@@H](n2cnc3c2NC=NC[C@@H]3O)C[C@H]1O`, the max response is 12.6%. Still for that read-out and setting: then `CCN(CC)CCNC(=O)c1ccc(N)cc1`, with 34.9%; and `O=c1cc(-c2ccc(O)cc2)oc2cc(O)cc(O)c12`, with 0.431%; and `CC(=O)Nc1ccc([C@H](C)C(=O)Nc2ncc(C(C)C)s2)cc1`, with 12.4%. As to `Cc1ccc(F)c(NC(=O)Nc2ccc(-c3cccc4[nH]nc(N)c34)cc2)c1`, the max response was 19.5%.
